# Screening data: PubChem BioAssay, National Center for Advancing Translational Sciences (NCATS)
# Sampled rows, rich in hits. Any-hit rate of the full collection: about 11%.
# Coupling enz: qHTS Assay for Inhibitors of Fructose-1,6-bisphosphate Aldolase from Giardia Lamblia: Coupling assay counterscreen. coupling enzyme system counterscreen, AmpLite Red fluorescence. activity change, negative = inhibition, % at 58.2 µM, hits read low. actives 0.67% (n = 290,000). AID 2472, 2010; in the data active means activity change below about -30%
#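 Compounds tested against the coupling enzymes alone at 57.5 uM final; readout was AmpLite Red fluorescence (525/598 nm) after 20 min at RT.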
# Tau fibril FP: qHTS for Inhibitors of Tau Fibril Formation, Fluorescence Polarization | Microtubule-associated protein tau (Homo sapiens), P10636 | K18 P301L tau heparin fibrillization, Alexa594 FP, 6 h | Potency, µM (highest dose often 57.7 µM), without a hit: top-dose activity, negative = inhibition, usual class: inhibitors | actives 0.39% (n = 280,000); further: potency means the concentration at half of the fitted maximal effect; nearly all actives have a fitted effect of over 55% in size
# Target sequence (P10636 561-689 P618L limits assumed): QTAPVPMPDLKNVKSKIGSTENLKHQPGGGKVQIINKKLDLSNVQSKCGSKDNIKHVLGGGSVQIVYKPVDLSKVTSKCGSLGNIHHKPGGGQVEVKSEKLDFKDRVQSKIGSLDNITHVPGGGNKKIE
#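 Read-out: fluorescence polarization of Alexa 594-labeled tau (0.24 uM), 555 nm excitation, 632 nm emission. Mixtures held 15 uM unlabeled K18 P301L, compound and 20 uM heparin, pH 7 acetate buffer, incubated 6 hr at 37 C.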
# G9a inh: qHTS Assay for Inhibitors of Histone Lysine Methyltransferase G9a | Histone-lysine N-methyltransferase EHMT2 (Homo sapiens), Q96KQ7 | G9a H3K9 monomethylation, AlphaScreen, 2 h | Potency, µM (highest dose often 102 µM), inactives show at the top dose activity, negative = inhibition, actives largely listed as inhibitors | actives 8.8% (n = 350,000) | AID 504332, 2011; further: potency means the concentration at half of the fitted maximal effect; nearly all actives have a fitted effect of over 75% in size
# Target sequence (Q96KQ7 913-1193 limits assumed): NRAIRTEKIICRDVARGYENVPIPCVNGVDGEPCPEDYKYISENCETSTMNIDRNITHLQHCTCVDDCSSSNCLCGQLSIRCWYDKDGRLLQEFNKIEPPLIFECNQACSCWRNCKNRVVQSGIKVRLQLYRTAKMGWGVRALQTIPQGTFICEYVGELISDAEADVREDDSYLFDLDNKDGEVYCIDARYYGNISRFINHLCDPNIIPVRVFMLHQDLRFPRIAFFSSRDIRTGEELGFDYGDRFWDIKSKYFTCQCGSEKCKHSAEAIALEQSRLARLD
#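 AlphaScreen detection with an anti-monomethyl H3K9 antibody quantified product after a 2 h room-temperature reaction containing 500 nM biotinylated H3K9 peptide, 20 µM SAM and 20 nM enzyme, which had been preincubated 15 min with compound.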
# Tau fibril ThT: qHTS for Inhibitors of Tau Fibril Formation, Thioflavin T Binding | Microtubule-associated protein tau (Homo sapiens), P10636 | actives 2.1% (n = 270,000) | AID 1460, 2008 | Potency, µM (series often up to 57.4 µM), for inactives: top-dose activity, negative = inhibition, usual class: inhibitors | recombinant tau K18 P301L, heparin-induced fibrillization, ThT fluorescence; further: potency means the concentration at half of the fitted maximal effect; nearly all actives have a fitted effect of over 55% in size
#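 Fibril formation assay: tau K18 P301L at 15 uM with trace Alexa 594 label, heparin inducer 20 uM, pH 7 sodium acetate buffer, 37 C for 6 hr; endpoint ThT signal.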
# Tau fluor counter: Counterscreen qHTS for Inhibitors of Tau Fibril Formation, Fluorescence Polarization; tau K18 P301L (four-repeat tau fragment) Alexa594 fluorescence, heparin fibrillization; Potency, µM (highest dose often 57.7 µM), inactives show top-dose activity change, negative = decrease; actives 0.93% (n = 280,000); further: potency means the concentration at half of the fitted maximal effect; nearly all actives have a fitted effect of over 55% in size
#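 Human K18 P301L tau (15 uM unlabeled plus 0.24 uM Alexa 594-labeled, final) in 100 mM sodium acetate pH 7 was mixed with compound and 20 uM heparin and incubated 6 hr at 37 C.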
# Sfp PPTase inh: qHTS Assay for Inhibitors of Bacillus subtilis Sfp phosphopantetheinyl transferase (PPTase). 4'-phosphopantetheinyl transferase ffp (Bacillus subtilis), Q9F4F7. Biochemical Sfp PPTase activity, qHTS. Potency, µM, for inactives: largest response in the series, negative = inhibition, most hits filed as inhibitors. actives 3.5% (n = 310,000). AID 1490, 2009;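 further: the enzyme is Sfp with the accession as filed and its product quenches rhodamine fluorescence; potency means the concentration at half of the fitted maximal effect; 0% = enzyme reaction without inhibitor and -100% = no enzyme wells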
#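 Reaction rates are the 30-min fluorescence difference (ex 525, em 598 nm) in wells containing 15 nM Sfp, 5 uM rhodamine-CoA and 12.5 uM BHQ-2-YbbR at pH 7.6 with 10 mM MgCl2.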
# * = called active by the depositor; u = inconclusive; x = not tested or not shown; [ ] = remark or other dose. Unless noted, the call rests on the fitted dose curve; in most records, active means well fitted curve in the direction sought with a large enough effect; inconclusive means small, poorly fitted or top-dose-only effect, or another doubt; inactive means no such curve, though single readings can be large; an effect the other way counts as inactive or inconclusive. Unless noted, on the % scale 0 is the no-effect control and ±100 the full control effect.
SMILES,Coupling enz,Tau fibril FP,G9a inh,Tau fibril ThT,Tau fluor counter,Sfp PPTase inh
CCOc1ccc(CCNC(=O)c2ccc3c(c2)nc2n3CCOC2)cc1OCC,x,-12%,7%[59 µM],u,-10%,x
CCOc1ccc(-c2[nH]ncc2-c2ccccc2)c(O)c1,x,x,x,x,x,10%
CCn1c(CSc2nc3ccccc3s2)nc2ccccc21,-2,-11%,10µM*,u,-22%,-17%
Cc1cccc(-c2noc(-c3ccccc3OCC(=O)Nc3ccc([N+](=O)[O-])cc3)n2)c1,x,-1%,u,u,-28%,x
COc1ccc(NC(=O)CN(C)C(=O)c2cccc(-n3cccc3)c2)cc1,x,x,45µM*,x,x,x
CCOc1ccc(/C=N/NC(=O)CN2CCCCCCC2)cc1,0,6%,7.9µM*,-7%,-10%,-27%
O=[N+]([O-])c1cc(/C=N/n2cnnc2)ccc1N1CCCC1,0,5%,-13%[59 µM],7.9µM*,-9%,-3%
CC(OC(=O)c1cccs1)C(=O)Nc1nc(-c2ccccc2)cs1 (stereo not given),1,-3%,79µM*,-7%,u,10%
CC(=O)Nc1ccccc1-c1nc2ccccc2n(CC(=O)Nc2cccc(C(F)(F)F)c2)c1=O,x,u,-4%[59 µM],u,9%,x
Cc1cnc(NC(=O)c2ccncc2)s1,0,3%,50µM*,-1%,4%,9%
CC(C)(C)N=Cc1c(O)ccc2oc3c(c12)CCCC3,1,x,-5%,x,x,-14%
CN(C)CCNC(=O)COc1ccc(Cl)cc1Cl,-2,5%,50µM*,-8%,-3%,-5%
COc1cc(/C=C(\C#N)C(=O)c2c(C)[nH]c3ccccc23)cc(OC)c1OC,-1,-1%,45µM*,-13%,-22%,-16%
O=C(N/N=C/C=C/c1ccco1)c1cccnc1,-18,u,8.9µM*,u,-21%,35µM*
COc1ccc(NC(=O)CN(C)C(=O)Cc2n[nH]c(=O)c3ccccc23)cc1,x,x,7%[12.7 µM],x,x,x
CCN(CC)S(=O)(=O)c1cccc(-c2n[nH]c(=S)n2CC(C)C)c1,7,-8%,3.2µM*,-11%,-17%,-30%
Cc1noc(C)c1C(=O)N1CCC[C@@]2(CCN(c3ccccn3)C2)C1,1,x,-3%[12.7 µM],x,x,14%
CC1=NNC(=O)/C1=C\c1cn(-c2ccccc2)nc1-c1cccs1,5,9%,10µM*,u,-10%,32µM*
CC(=O)C1=C(O)C(=O)N(Cc2ccco2)C1c1ccccc1F (stereo not given),-8,-9%,-22%,-17%,-8%,-16%
CCC(C(=O)NC1CCCC1)n1nc(C)n2c(cc3occc32)c1=O (stereo not given),x,x,25%,x,x,10%
Cc1cccc(OCCn2ccnc2)c1,2,x,u,x,x,-1%
CC(=O)N1c2ccc(S(=O)(=O)NCC3CCC(C(=O)NC(C)(C)C)CC3)cc2CC1C (stereo not given),x,-1%,-2%[59 µM],-7%,-14%,x
Cc1ccc(C2=Nc3ccccc3N(CC(=O)Nc3cccc(F)c3)C(=O)C2)cc1C,x,u,-5%[59 µM],0%,-29%,x
O=C(CSc1ncnc2sc(-c3ccccc3)cc12)NC1CCS(=O)(=O)C1 (stereo not given),4,-3%,1%,-2%,-16%,-1%
CCc1cccc(CC)c1NC1=NS(=O)(=O)c2ccccc21,x,1%,6%[59 µM],-10%,-11%,x
